ELG1 DNA repair – inhibitors of ELG1-dependent DNA repair in HEK293T cells. HEK293T ELG1-luciferase reporter, luminescence, 16 h; DNA damage induced by 5-fluorouridine. Potency, µM (series often up to 46.1 µM), hits mostly inhibitors. actives 2.3% (n = 330,000). AID 504467; note: nearly all actives have a fitted effect of over 55% in size
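Reporter activity after DNA damage by 5-fluorouridine is monitored. Compound-treated cells incubate 16 hr at 37 °C, then ONE-Glo is added for 30 min before luminescence reading.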
Sfp inh – Sfp phosphopantetheinyl transferase inhibition; Q9F4F7; Biochemical Sfp PPTase activity, qHTS; Potency, µM, hits mostly inhibitors; actives 3.5% (n = 310,000); AID 1490;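 note: the enzyme is Sfp with the accession as filed and its product quenches rhodamine fluorescence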
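Step 1, compound plus 15 nM Sfp-PPTase, 15 min, room temperature. Step 2, add rhodamine-CoA (5 uM) and BHQ-2-YbbR (12.5 uM). Step 3, read 525/598 nm fluorescence at 0 and 30 min.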
Giardia killer – kills Giardia lamblia; actives 0.15% (n = 340,000); AID 540267; Giardia lamblia trophozoite viability; activity change, % at 7.66 µM, hits read low; in the data active = activity change below about -80%; inconclusive = between about -30% and that limit;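 note: parasites exposed to compound for two days anaerobically before the ATP read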
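ATP-content bioluminescence gauges trophozoite survival. Cells (100/well) receive compound and incubate anaerobically for 48 hrs at 37 deg C; detection reagent follows for 15-30 min at room temperature.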
FBPA coupling cs – inhibits coupling enzyme system, counter-screen for aldolase hits; coupling enzyme system counterscreen, AmpLite Red fluorescence; activity change, negative = inhibition, % at 58.2 µM, hits read low; actives 0.67% (n = 290,000); AID 2472; in the data active = activity change below about -30%
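Compounds tested against the coupling enzymes alone at 57.5 uM final; readout was AmpLite Red fluorescence (525/598 nm) after 20 min at RT.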
Large screens that a line does not name were inactive; ! = not confirmed by another sample. Only some compounds are listed: those with a hit (about 5.5% of all), similar ones and a draw of the others. Unless noted, calls come from the whole dose curve; as a rule, active = well fitted curve in the direction sought with a large enough effect; inconclusive = small, poorly fitted or top-dose-only effect, or another doubt; inactive = no such curve, though single readings can be large; an effect the other way counts as inactive or inconclusive.

O=C(Nc1nc2cc3c(cc2s1)OCCO3)c1cccs1	ELG1 DNA repair inconclusive
Cc1cccc(-n2c(C)c(-c3ccccc3)[nH]c2=S)c1	Sfp inh 3.5µM
CC(=O)Nc1ccc(NC(=O)c2nc(S(=O)(=O)Cc3cccc(C)c3)ncc2Cl)cc1	ELG1 DNA repair inconclusive (no result: FBPA coupling cs)
Cc1c(N(C)S(=O)(=O)c2ccc(Cl)c(C(=O)NCC(C)(C)N3CCOCC3)c2)c(=O)n(-c2ccccc2)n1C	none (no result: ELG1 DNA repair, Sfp inh, FBPA coupling cs)
COc1ccc(Cl)cc1-c1ccc(C(=O)O)o1	Sfp inh 112µM (no result: ELG1 DNA repair, Giardia killer)
COCc1ccc(C(=O)N2CCCCC2C(=O)Nc2ccc(-n3nc(C)cc3C)cc2)o1 (stereo not given)	ELG1 DNA repair inconclusive (no result: FBPA coupling cs)
COc1cc(C(=O)NCCC(=O)NC(C)CCc2ccccc2)cc(OC)c1OC (stereo not given)	none (no result: FBPA coupling cs)
O=[N+]([O-])c1ccc(CNc2ccc(Cl)cc2)s1	ELG1 DNA repair inconclusive
CC1CN(S(=O)(=O)c2cc(C(=O)N(CCc3ccccc3)Cc3ccccc3)ccc2Cl)CC(C)O1 (stereo not given)	ELG1 DNA repair 23µM (no result: Sfp inh, FBPA coupling cs)
COc1ccc2c(C)cc(SCC(=O)NC3CCCCC3)nc2c1	none (no result: Sfp inh, FBPA coupling cs)
COc1ccc(N2CCN(C(=O)COC(=O)c3ccc(C)o3)CC2)cc1	none (no result: Sfp inh, FBPA coupling cs)
Cc1nc(N2CCN(S(=O)(=O)c3cccc4nonc34)CC2)c2c3c(sc2n1)CCCC3	ELG1 DNA repair 18µM
COc1ccc(N2CCN(CCCNC(=O)CN3C(=O)COc4ccccc43)CC2)cc1	none
Cc1cccc(NC(=O)c2ccc(-c3ccccc3[N+](=O)[O-])o2)c1	Sfp inh 50µM
CC(C)(C)OC(=O)C[C@H]1C/C=C\C[C@@H](CC(=O)N(CCO)Cc2ccccc2)C(=O)NC[C@H](c2ccccc2)OC1=O	ELG1 DNA repair 18µM (no result: Sfp inh, FBPA coupling cs)
CCc1ccc(C(=O)CSC2=C(C#N)C(c3ccco3)C(C(C)=O)=C(C)N2)cc1 (stereo not given)	Sfp inh 56µM
COc1cc(C(=O)NC(=S)Nc2ccc(Cc3ccncc3)cc2)cc(OC)c1OC	ELG1 DNA repair 13µM
O=C(CC1CCS(=O)(=O)C1)Nc1ccc[nH]c1=O (stereo not given)	Sfp inh inconclusive, FBPA coupling cs -52
CC(=O)N1CCN(C(=O)c2cccc(S(=O)(=O)Nc3c(C)n(C)n(-c4ccccc4)c3=O)c2)CC1	none (no result: Sfp inh, FBPA coupling cs)
COc1ccc(N2CC(O)=C(c3nc(-c4ccc(F)cc4)cs3)C2=N)cc1OC	ELG1 DNA repair 13µM
CCc1ccccc1NC(=O)CSc1nnc([C@@H](N)Cc2ccccc2)o1	Sfp inh 50µM
Cn1c(=O)c2c(ncn2Cc2ccc(Cl)cc2)n(C)c1=O	ELG1 DNA repair inconclusive
CCOC(=O)c1cc2c(=O)n3ccccc3nc2n(Cc2ccco2)c1=NC(=O)c1ccc(OC)cc1OC	Sfp inh 45µM
O=C(NC1CC1)c1ccc(-c2nc3ccccc3s2)s1	ELG1 DNA repair inconclusive, Giardia killer -100.0
Cc1ccc(S(=O)(=O)N2CCN(C(=O)c3ccc(Br)o3)CC2)c(C)c1	none
COc1ccc(N2C(=O)[C@@H]3[C@H](C2=O)[C@H]2c4ccccc4C=CN2[C@@H]3C(=O)Nc2ccccc2)cc1	none
CC(C)(C)c1cc(C(=O)/C=C/c2ccc(C(=O)O)cc2)cc(C(C)(C)C)c1	none (no result: ELG1 DNA repair, Giardia killer)
CCCCn1c(N)c(N(CCC(C)C)C(=O)CC2CCCC2)c(=O)[nH]c1=O	none (no result: Sfp inh, FBPA coupling cs)
O=C(CN1CCN(S(=O)(=O)c2ccccc2F)CC1)Nc1ccnn1C1CCCC1	none (no result: Sfp inh, FBPA coupling cs)
O=C(O)c1ccc(N2C(=O)/C(=C/C=C/c3ccccc3)SC2=S)cc1	none
O=C(Nc1nc2ccccc2s1)c1ccc([N+](=O)[O-])o1	ELG1 DNA repair inconclusive, Giardia killer -100
COc1cc(/C=C2\SC(=O)NC2=O)ccc1Oc1ccc([N+](=O)[O-])cn1	ELG1 DNA repair 21µM, Sfp inh 79µM
COC(=O)CCC(=O)OC1(C)C(=O)C=C2C=C(C3CC3)N(CC3CC3)C=C2C1=O (stereo not given)	FBPA coupling cs -44!
O=C(CCl)Nc1sccc1C(=O)c1ccccc1	none (no result: ELG1 DNA repair, Sfp inh, FBPA coupling cs)
CCCCn1c(N)c(N(CCC(C)C)C(=O)COC(=O)c2ccc3ccccc3c2)c(=O)[nH]c1=O	none (no result: Sfp inh, FBPA coupling cs)
O=C(NCc1ccco1)c1nc2c(nnn2Cc2ccccc2Cl)c(=O)[nH]1	ELG1 DNA repair 21µM
CC(=C/c1ccco1)/C=N/NC(=O)Cc1cccn1C	ELG1 DNA repair inconclusive
CCN1C(=O)/C(=C/c2ccc(C)o2)N(C)C1=S	ELG1 DNA repair inconclusive, Sfp inh 6.31µM
COc1ccc(-c2n[nH]c(C)c2-c2cc(OC)ccc2O)cc1	Sfp inh 40µM
COc1ccc(OC)c(C2C(C(=O)c3ccco3)=C(O)C(=O)N2CC2CCCO2)c1 (stereo not given)	none
COc1ccccc1NC(=S)N(Cc1ccco1)Cc1cc2cccc(C)c2[nH]c1=O	ELG1 DNA repair 16µM
COc1ccc(-c2cc(C(=O)NNC(=O)c3csc(N4CCOCC4)n3)c3ccccc3n2)cc1OC	ELG1 DNA repair inconclusive (no result: Sfp inh, FBPA coupling cs)
CSC1=NC(NCCCO)c2c(sc3c2CC(C)(C)OC3)N1 (stereo not given)	ELG1 DNA repair 21µM
OCC1OC(O)C(O)C(O)C1O (stereo not given)	none (no result: ELG1 DNA repair, Giardia killer)
Cc1ccc(C(=O)N2CCCCC2)cc1NC1=C(Cl)C(=O)N(Cc2ccccc2)C1=O	ELG1 DNA repair 18µM (no result: Sfp inh, FBPA coupling cs)
Cc1ccc(-c2nn(-c3ccccc3)cc2C(=O)O)o1	ELG1 DNA repair inconclusive (no result: Giardia killer)
Cc1ccc(C(=S)N2CCN(Cc3ccccc3)CC2)s1	Sfp inh 5.01µM
CCOC(=O)CSc1nnc(-c2ccco2)n1-c1ccc(C)cc1	none
O=C(c1ccco1)[C@@H]1[C@@H]2C(=O)N(c3ccccc3)C(=O)[C@@H]2C2c3ccccc3C=CN21 (stereo not given in full)	Sfp inh inconclusive, FBPA coupling cs -47
CCOC(=O)C1=C(COC(=O)Cc2ccc(Br)cc2)NC(=O)NC1C (stereo not given)	ELG1 DNA repair inconclusive (no result: FBPA coupling cs)
COc1ccc(OC)c(CNc2ncc(-c3cccc([N+](=O)[O-])c3)n2C)c1	Sfp inh inconclusive
CC(C)c1ccccc1-n1c(SCC(=O)N2CCc3ccccc3C2)nc2ccccc2c1=O	ELG1 DNA repair 26µM
COC(=O)CCC(=O)OC1(C)C(=O)C=C2C=C(C3CC3)N(CC(C)C)C=C2C1=O (stereo not given)	Sfp inh inconclusive, FBPA coupling cs -45 (no result: Giardia killer)
Cc1ccccc1-n1c(SCC(=O)Nc2ccccc2)nc2nc3c(cc2c1=O)CCCC3	ELG1 DNA repair 23µM
CCOC(=O)c1ccc(NC2=CC(=O)C(=O)c3ccccc32)cc1	Sfp inh 50µM (no result: FBPA coupling cs)
CCC(C(=O)NC1CCCCCC1)n1nc(C)c2c(C)n(-c3ccccc3)nc2c1=O (stereo not given)	none (no result: FBPA coupling cs)
COc1cc(C(=O)Nc2cccc(-c3nc4cc(C)ccc4o3)c2)cc(OC)c1OC	ELG1 DNA repair 15µM
C=CC[C@H](CC(=O)N[C@H](CO)Cc1ccccc1)C(=O)N[C@@H](COC(=O)[C@@H](CC=C)CC(=O)OC(C)(C)C)Cc1c[nH]c2ccccc12	ELG1 DNA repair inconclusive (no result: Sfp inh, FBPA coupling cs)
O=C(N/N=C/c1coc2ccccc2c1=O)c1ccc(Cl)cc1	none
CCC1(C)Cc2c(C#N)c(N)n(-c3ccccc3)c(=S)c2CO1 (stereo not given)	none
O=C(O)c1ccc2cccnc2c1O	Sfp inh 20µM
CCCCCCCCCCCCCCC[C@@H](O)[C@@H](N)CO	Sfp inh 45µM! (no result: ELG1 DNA repair)
Cc1ccc(/C=C2/NC(=O)N(Cc3ccc(Br)cc3)C2=O)o1	ELG1 DNA repair inconclusive, Sfp inh 3.16µM
CCOC(=O)Cc1c(C)nc2c(-c3cccc(Br)c3)c[nH]n2c1=O	ELG1 DNA repair 16.4µM
Cc1cccc(N2C(S)=C(C#N)C(=O)NC2c2cccs2)c1 (stereo not given)	Sfp inh 32µM
COc1ccc2[nH]c(=O)c(CNc3ccccc3OC)cc2c1	Sfp inh 16µM, FBPA coupling cs -34
CC(C)(C)OC(=O)N1CCCC1C(=O)O (stereo not given)	ELG1 DNA repair inconclusive
